Assay outcomes (PubChem BioAssay)
HP1b chromo inh = inhibitors of HP1-beta chromodomain binding to methylated histone tails; P83916; AlphaScreen HP1-beta / biotin-H3K9me3 peptide binding; Potency, µM (highest dose often 114 µM), without a hit: at the highest dose activity change, negative = inhibition, usual class: inhibitors; actives 0.56% (n = 390,000); note: nearly all actives have a fitted effect of over 70% in size
Target sequence (P83916 whole entry, looked up): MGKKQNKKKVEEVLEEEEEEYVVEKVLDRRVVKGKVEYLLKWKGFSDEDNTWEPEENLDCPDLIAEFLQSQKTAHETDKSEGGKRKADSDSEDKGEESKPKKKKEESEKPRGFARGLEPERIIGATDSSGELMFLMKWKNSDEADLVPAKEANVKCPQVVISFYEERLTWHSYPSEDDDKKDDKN
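Compound inhibition of the preformed complex between 50 nM HP1-beta and 50 nM biotinylated H3K9me3 peptide was read by AlphaScreen. Buffer was PBS pH 7.4 with 0.01% Tween-20. Incubations ran 30 min at room temperature, with 10 ug/mL donor/acceptor beads.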
L3MBTL1 inh = inhibitors of human L3MBTL1; AID 485360; actives 0.66% (n = 230,000); Potency, µM (titrated, usually from 57.1 µM), for the others: at the top dose activity, negative = inhibition, most hits filed as inhibitors; Q9Y468; AlphaScreen L3MBTL1–H3K9me1 peptide binding; note: % is set by controls: 0 for no effect and ±100 for the full control effect; nearly all actives have a fitted effect of over 60% in size
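AlphaScreen proximity signal between nickel-chelate acceptor and streptavidin donor beads (final 10 ug/mL) reports binding of 50 nM L3MBTL1 to 75 nM biotin-H3 K9me1 peptide; complex incubated with compounds 30 min at room temperature; cefsulodin titration as control.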
JMJD2A Tudor = blocks the human JMJD2A Tudor domain | AlphaScreen JMJD2A-Tudor / H3K4me3 peptide binding | actives 4.4% (n = 390,000) | O75164 | Potency, µM (doses to about 114 µM), for inactives: at the highest dose activity change, negative = inhibition, hits mostly inhibitors; note: % is set by controls: 0 for no effect and ±100 for the full control effect; nearly all actives have a fitted effect of over 50% in size
G9a block = blocks human histone lysine methyltransferase G9a | Q96KQ7 | G9a H3K9 monomethylation, AlphaScreen, 2 h | Potency, µM (highest dose often 102 µM), without a hit: top-dose activity, negative = inhibition, most hits filed as inhibitors | actives 8.8% (n = 350,000) | AID 504332; note: % is set by controls: 0 for no effect and ±100 for the full control effect; nearly all actives have a fitted effect of over 75% in size
Target sequence (Q96KQ7 913-1193 limits assumed): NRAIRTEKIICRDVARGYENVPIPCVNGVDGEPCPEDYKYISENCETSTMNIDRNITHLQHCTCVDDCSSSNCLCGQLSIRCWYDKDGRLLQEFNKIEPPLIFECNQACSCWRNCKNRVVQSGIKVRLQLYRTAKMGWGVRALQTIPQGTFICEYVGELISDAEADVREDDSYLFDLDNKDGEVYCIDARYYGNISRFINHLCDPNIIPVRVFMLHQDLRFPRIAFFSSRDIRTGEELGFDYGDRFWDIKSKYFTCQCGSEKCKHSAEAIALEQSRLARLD
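AlphaScreen detection with an anti-monomethyl H3K9 antibody quantified product after a 2 h room-temperature reaction containing 500 nM biotinylated H3K9 peptide, 20 µM SAM and 20 nM enzyme, which had been preincubated 15 min with compound.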
BAZ2B block = inhibitors of human BAZ2B bromodomain; actives 4.4% (n = 360,000); AlphaScreen BAZ2B-H3K14Ac peptide displacement; Q9UIF8; Potency, µM (top dose mostly 114 µM), without a hit: at the highest dose activity change, negative = inhibition, most hits filed as inhibitors; AID 504333; note: % is set by controls: 0 for no effect and ±100 for the full control effect; nearly all actives have a fitted effect of over 60% in size
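Compounds, titrated to a top concentration of 110 uM, were incubated 30 min at room temperature with preformed BAZ2B/acetyl-K14 H3 peptide complex (50 nM each). Proximity signal was measured by AlphaScreen after 20 min with beads.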
Sfp inh = inhibitors of Bacillus subtilis Sfp phosphopantetheinyl transferase; Biochemical Sfp PPTase activity, qHTS; Q9F4F7; Potency, µM, for inactives: largest response in the series, negative = inhibition, most hits filed as inhibitors; actives 3.5% (n = 310,000);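 note: the enzyme is Sfp with the accession as filed and its product quenches rhodamine fluorescence; 0% = enzyme reaction without inhibitor and -100% = no enzyme wells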
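Step 1, compound plus 15 nM Sfp-PPTase, 15 min, room temperature. Step 2, add rhodamine-CoA (5 uM) and BHQ-2-YbbR (12.5 uM). Step 3, read 525/598 nm fluorescence at 0 and 30 min.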
Numbers without * were called inactive; u = inconclusive; x = not tested or not shown; [ ] = remark or other dose. This is a sample that favours compounds with a hit; in the whole collection about 12% have one here. Calls come from the whole dose curve; as a rule, active = well fitted curve in the direction sought with a large enough effect; inconclusive = small, poorly fitted or top-dose-only effect, or another doubt; inactive = no such curve, though single readings can be large; an effect the other way counts as inactive or inconclusive. Potency is the fitted concentration of half-maximal effect.

SMILES	HP1b chromo inh	L3MBTL1 inh	JMJD2A Tudor	G9a block	BAZ2B block	Sfp inh
CCC(C)C(=O)Nc1cc(Cl)ccc1C(=O)O (centres undefined)	-11.7%	-5.6%	-15.5%	-38.8%	-37.1%	25.9%
Cc1ccc(-c2nnc(SCC(=O)N3CCc4ccccc43)o2)cc1	10.0%	x	-12.3%	-3.5%[59 µM]	2.7%	x
COc1ccc(NC(=O)c2c(OC)cccc2OC)c(OC)c1	u	x	56.2µM*	u	50.1µM*	1.9%
Cc1ccc(S(=O)(=O)N2CCOCC2)cc1NC(=O)CN1CCN(c2ccc(O)cc2)CC1	u	-1.5%	25.1µM*	u	u	39.8µM*
O=C(NCCc1ccccc1)/C(=C\c1cccc([N+](=O)[O-])c1)NC(=O)c1ccco1	24.5%	x	-12.4%	14.9%	-25.9%	8.7%
CN(Cc1c(F)cccc1Cl)C(=O)CCc1c[nH]c2ccccc12	-17.3%	x	u	u	70.8µM*	12.2%
O=C(O)c1cc2c(cn1)[nH]c1ccccc12	17.4%	x	7.08µM*	22.5%	3.98µM*	1.6%
CN(CC1CCOCC1)C(=O)CC1C(=O)NCCN1Cc1cccc(Oc2ccccc2)c1 (centres undefined)	38.5%	-9.2%	-18.6%	35.5µM*	-20.6%	1.5%
COc1ccc(CC(=O)NCc2ccc3c(c2)CCN3C(C)=O)cc1	21.2%	x	-7.3%	2.0%[59 µM]	-0.2%	x
Cc1nn(CC(=O)N2CCC(C)CC2)c(=O)c2nn(-c3ccccc3)c(C)c12	21.8%	x	-6.9%	20.4%	-16.4%	0.8%
C=CCn1nc([N+](=O)[O-])nc1Sc1cccc2cccnc12	18.6%	28.2µM*	-11.3%	-20.1%	-9.7%	-27.4%
O=C(NNc1nc2c(F)cccc2s1)c1cc(=O)c2ccccc2o1	18.6%	-18.3%	-31.9%	35.5µM*	-38.1%	-15.4%
Cc1ccc(C(=O)NCCCNC(=O)c2ccccn2)cc1	25.3%	x	-12.4%	16.6%	-14.3%	11.0%
COc1ccc(/C=N/NC(=O)Cn2nnc3ccccc32)cc1OC	14.9%	-5.0%	-14.5%	27.6%[59 µM]	-24.8%	5.2%
Cc1ccc(/C=N/NC(=O)NC23CC4CC(CC(C4)C2)C3)o1	u	-3.6%	-35.1%	x	19.1%	89.1µM*
CCOC(=O)c1c(S(=O)(=O)Nc2ccc(F)cc2Cl)c(C)n(C)c1C	3.0%	x	-31.7%	u	-30.0%	16.1%
CNC(=O)CSc1nnc(NC(=O)C2CC(=O)N(c3ccccc3OC)C2)s1 (centres undefined)	49.6%	x	-9.0%	10µM*	-7.5%	50.1µM*
O=C(CCS(=O)(=O)c1cccc2nsnc12)NC1CCCCCC1	13.7%	3.3%	-10.8%	39.8µM*	-1.4%[57.1 µM]	-19.6%
O=C(COc1ccc(F)cc1)Nc1ccccc1C(=O)OCc1cc(=O)n2nc(C3CC3)sc2n1	33.0%	x	-1.3%	18.0%[59 µM]	-23.8%	x
NC(=O)c1ccc[n+](CC(=O)c2ccc(Br)cc2)c1	48.3%	-16.8%	-22.4%	-1.1%	2.3%	5.9%
COc1cc(OC)c(NC(=O)N2CCc3cc(OC)c(OC)cc3C2CC(=O)O)cc1Cl (centres undefined)	11.5%	x	-5.3%	-14.7%[12.7 µM]	-25.7%	x
CC(C)(C)c1cc(Br)ccc1OCC(=O)Nc1ncn[nH]1	33.6%	x	-7.0%	20.1%	2.0%	20.5%
O=C(Cn1ccc2cc(S(=O)(=O)N3CCCC3)ccc21)NCc1ccc(Cl)cc1	10.4%	x	-2.4%	-3.7%[59 µM]	-11.2%	x
COc1ccc(-c2noc(-c3ccc(NCCc4ccccc4)c([N+](=O)[O-])c3)n2)cc1OC	40.2%	x	-10.6%	-28.1%[59 µM]	0.7%	x
Oc1c(/C=N/c2ccccn2)sc2ccccc12	-20.8%	-20.7%	u	8.91µM*	39.8µM*	-16.4%
SMILES	HP1b chromo inh	L3MBTL1 inh	JMJD2A Tudor	G9a block	BAZ2B block	Sfp inh
COC(=O)[C@H](C)NC(=O)NCCC1=CCCCC1	6.8%	-12.7%	70.8µM*	7.9%	-12.0%	12.0%
CCOC(=O)CCN1C(=O)[C@H]2[C@H]3[C@H](O)[C@H](O)C/C(=N/OC[C@@H](O)COCc4ccco4)[C@@H]3CC[C@@H]2C1=O	x	x	x	x	x	7.1%
COc1ccc(N2CCN(Cc3nnnn3C3CCCCC3)CC2)cc1	u	-15.2%	-26.8%	50.1µM*	-39.0%	-1.9%
Cc1cc(C)cc(NC(=O)C2C3C=CC(O3)C2C(=O)O)c1 (centres undefined)	36.2%	x	-13.7%	u	-13.2%	9.1%
CCc1ccc(-n2c(=O)c3sc4ccccc4c3n(CC(=O)N3CCCC3)c2=O)cc1	37.2%	x	-5.6%	5.1%[59 µM]	-3.5%	x
CCOc1cc(N2CCOCC2)c(OCC)cc1NC(=O)c1cc(-c2ccco2)nc2ccccc12	u	-9.6%	50.1µM*	8.91µM*	x	28.2µM*
NC(N)=N/N=C/c1cccc(Cl)c1Cl	9.8%	39.6%	-16.6%	17.8µM*	-22.5%	2.3%
COc1ccc(S(=O)(=O)Nc2ccc3c(c2)CCCN3S(=O)(=O)c2ccc(C)cc2)cc1F	11.9%	x	-18.5%	-1.3%[12.7 µM]	u	x
Cc1ccc(C2CC(=O)Nc3cc4c(cc32)OCCO4)cc1 (centres undefined)	9.3%	x	-18.4%	-34.2%[59 µM]	-17.9%	x
CSc1nc(-c2ccco2)nn1C(=O)c1ccco1	64.5%	10.2%	-5.0%	39.8µM*	9.4%	u
CC(=O)Nc1ccc(NC(=O)c2nc(S(=O)(=O)Cc3cccc(C)c3)ncc2Cl)cc1	-4.1%[57 µM]	x	-24.7%	44.7µM*	-22.3%	-3.3%
CCc1ccc(N2CC(C(=O)OCC(=O)Nc3ccccc3C)CC2=O)cc1 (centres undefined)	46.6%	-6.5%	3.0%	-25.5%[12.7 µM]	0.4%	x
CN(CC(=O)Nc1ccccc1C(F)(F)F)C(=O)c1cc(-c2cccs2)nn1-c1ccccc1	12.4%	2.4%	-22.1%	-5.0%[0.501 µM]	6.0%	x
O=C1Nc2ccccc2C1=O	1.0%	x	-12.9%	x	x	x
Cc1ccccc1-n1nc(C)c2c(C(=O)NN)cc(-c3ccncc3)nc21	19.9%	x	-16.6%	-5.6%	-6.2%	7.3%
O=C(CSCc1ccco1)N1CCc2ccccc21	18.5%	x	-23.8%	70.8µM*	-26.8%	13.2%
Nc1nc(-c2ccccc2)cn1N	11.4%	3.7%	-27.0%	26.2%[59 µM]	u	-5.0%
CC(CS(=O)(=O)c1ccc2c(c1)NC(=O)CS2)C(=O)NCc1ccccc1Cl (centres undefined)	12.6µM*	x	25.1µM*	u	14.1µM*	-0.7%
CCOC(=O)C1CCN(CCC(=O)Nc2ccc(OC)cc2)CC1	5.2%	x	-15.7%	13.1%[59 µM]	2.5%	x
C/C(=N/NC(=O)CNC(=O)/C=C/c1ccco1)c1ccc(Cl)cc1	21.5%	u	-30.1%	-38.4%	56.2µM*	u
COc1ccc(-c2nc3ccccc3n2Cc2ccc(C)cc2)cc1	39.1%	x	10.6%	6.3%[59 µM]	u	-27.6%
CCOC(=O)CNC(=O)c1ccc2[nH]c3ccccc3c2c1	10.9%	3.9%	-11.0%	7.5%	-14.4%	1.7%
N=C1/C(=C/c2ccc(Br)o2)C(=O)N=C2SC(CC(=O)N3CCCC3)=NN12	9.6%	x	u	u	50.1µM*	8.9%
